# Activity calls are given as the source filed them. Calls come from the whole dose curve; as a rule, active = well fitted curve in the direction sought with a large enough effect; inactive = flat fitted curve, though single readings scatter.
# Experiment: Quantitative high throughput screen for delayed death inhibitors of the malarial parasite plastid: Hit Validation with 3D7 at 96 hr using Flow Cytometry
# Settings: P. falciparum 3D7 in erythrocytes, SYBR/MitoTracker flow cytometry
# Text: The goal of this screen is to discover new antimalarial compounds that act by inhibiting the development of the apicoplast organelle in the malarial parasite Plasmodium falciparum. Some antibiotics, such as azithromycin and tetracycline, are known to interfere with the apicoplast translational machinery, and have a potent antimalarial effect. […] We developed a cell-based quantitative high throughput screen that leverages this "delayed death" phenotype to enrich for compounds that target the apicoplast. To detect small molecules that cause the delayed death phenotype, erythrocytes infected with firefly luciferase-expressing parasites were incubated with compounds for either one or two generations, corresponding to 48 and 96 hours, respectively. Growth inhibition was detected by a decrease in luciferase activity. Compounds that inhibited parasite growth in the second generation at least five-fold more potently than in the first generation were defined as delayed death inducing. These compounds were selected for confirmatory screening using a flow cytometry based assay. This hit validation assay used the 3D7 cell line and measured at 96 hours. NIH Molecular Libraries Probe Production Network [MLPCN] NIH Chemical Genomics Center [NCGC] MLPCN Grant: R21 NS059500 Assay Provider: David Fidock and Eric Ekland, Columbia University
# Test compounds were diluted in 20 microliters of complete media (RPMI 1640 with 0.5% w/v Albumax (GIBCO), 24 mM sodium bicarbonate (Sigma) and 10 ug/mL gentamycin (Gibco)) in clear 384-well plates (Greiner). All liquid handling was conducted using a Bio Tek Precision 2000 pipetting system. Twenty microliters of infected erythrocytes, 0.2% parasitemia (for 48 hour time points) or 0.1% parasitemia (for 96 hour time points) were added to the compound dilutions (1% hematocrit, final concentration; 40 microliters, total culture volume). The assay plates were incubated for 48 hours, or 96 hours, at 37 masculine C in a humidified chamber (Billups- Rothenberg, Del Mar, CA, USA), gassed with 5%CO2/5%O2/ 90%N2. After two generations (96hours), 5 microliters of culture were harvested and transferred to a second 384 well plate for fluorescent staining. Samples were stained with 30 microliters of 2 x SYBR Green I (Invitrogen) and 150nM MitoTracker Deep Red (Invitrogen) diluted in 0.9% NaCl, 0.2% dextrose (Baxter) supplemented with 2.5% Fetal Calf Serum (Gibco) (saline/FCS). Mature erythrocytes lack nuclei and mitochondria, therefore only parasitized erythrocytes retain the SYBR Green I and MitoTracker Deep Red. After 30 minutes at 37 masculine C, the stained cells were diluted in an additional 60 microliters of saline/FCS. The samples were harvested directly from the 384 well plate using a Hypercyt High Capacity Flow Platform (Intellicyt) paired with a C6 Flow Cytometer (Accuri). The flow cytometry files were analyzed using FlowJo software (FlowJo).
row,SMILES,Potency
1,O=C(NCc1cccnc1)c1ccc(NS(=O)(=O)c2ccccc2)cc1,21.4 µM (active)
2,CCC(=O)OC1C(N(C)C)CC(C)O[C@H]1O[C@H]1[C@H](C)[C@@H](O[C@H]2CC(OC)[C@@H](O)C(C)O2)[C@H](C)C(=O)O[C@@H](CC)[C@](C)(O)[C@@H](O)[C@H](C)C(=O)[C@@H](C)C[C@]1(C)O (some centres not stated),11.4 µM (active)

# From PubChem BioAssay AID624335 (National Center for Advancing Translational Sciences (NCATS), 2012)
